The text below walks through data of PubChem BioAssay.

Active and inactive are the calls of the source.

Assay [1] is described as follows: small molecules captured by biotinylated probe aFSTL3 – biochemical, small-molecule microarray, fluorescence 635/667, stem cell growth factor project, primary screen (AID 1064).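 Further: measures binding of the biotinylated anti-FSTL3 antibody to printed compounds.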 The note with it: higher = more signal.
Assay [2] in a line: binders from COS7 lysate, DM2A8 probe, primary screen, torsin A project, cell lysate, small-molecule microarray, fluorescence 635/667 (AID 1065). To be noted: higher = more signal, COS7 lysate expressing mutant human TOR1A.
Assay [3] in a line: small molecules captured by biotinylated probe aFGF2 – biochemical, small-molecule microarray, fluorescence 635/667, stem cell growth factor project, primary screen (AID 1067).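 Further: measures binding of biotinylated aFGF2 protein to printed compounds on slides; z-score merges feature fluorescence and signal-to-noise across triplicate slides.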 To be noted: higher = more signal.
The nature of assay [4]: small molecules captured by biotinylated probe aFGF10 – biochemical, small-molecule microarray, fluorescence 635/667, stem cell growth factor project, primary screen (AID 1071).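 Further: score merges 667 nm spot intensity and signal to noise from triplicate slides.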 To be noted: higher = more signal.
For assay [5], the target named is Neurogenic locus notch homolog protein 2 (Homo sapiens) (UniProt Q04721). Briefly: small molecules binding Notch2 protein – biochemical, small-molecule microarray, 635 nm fluorescence, stem cell growth factors, primary screen (AID 1073). To be noted: higher = more signal.
Neurogenic locus notch homolog protein 2 (Homo sapiens), sequence (Q04721 whole entry, looked up, canonical isoform): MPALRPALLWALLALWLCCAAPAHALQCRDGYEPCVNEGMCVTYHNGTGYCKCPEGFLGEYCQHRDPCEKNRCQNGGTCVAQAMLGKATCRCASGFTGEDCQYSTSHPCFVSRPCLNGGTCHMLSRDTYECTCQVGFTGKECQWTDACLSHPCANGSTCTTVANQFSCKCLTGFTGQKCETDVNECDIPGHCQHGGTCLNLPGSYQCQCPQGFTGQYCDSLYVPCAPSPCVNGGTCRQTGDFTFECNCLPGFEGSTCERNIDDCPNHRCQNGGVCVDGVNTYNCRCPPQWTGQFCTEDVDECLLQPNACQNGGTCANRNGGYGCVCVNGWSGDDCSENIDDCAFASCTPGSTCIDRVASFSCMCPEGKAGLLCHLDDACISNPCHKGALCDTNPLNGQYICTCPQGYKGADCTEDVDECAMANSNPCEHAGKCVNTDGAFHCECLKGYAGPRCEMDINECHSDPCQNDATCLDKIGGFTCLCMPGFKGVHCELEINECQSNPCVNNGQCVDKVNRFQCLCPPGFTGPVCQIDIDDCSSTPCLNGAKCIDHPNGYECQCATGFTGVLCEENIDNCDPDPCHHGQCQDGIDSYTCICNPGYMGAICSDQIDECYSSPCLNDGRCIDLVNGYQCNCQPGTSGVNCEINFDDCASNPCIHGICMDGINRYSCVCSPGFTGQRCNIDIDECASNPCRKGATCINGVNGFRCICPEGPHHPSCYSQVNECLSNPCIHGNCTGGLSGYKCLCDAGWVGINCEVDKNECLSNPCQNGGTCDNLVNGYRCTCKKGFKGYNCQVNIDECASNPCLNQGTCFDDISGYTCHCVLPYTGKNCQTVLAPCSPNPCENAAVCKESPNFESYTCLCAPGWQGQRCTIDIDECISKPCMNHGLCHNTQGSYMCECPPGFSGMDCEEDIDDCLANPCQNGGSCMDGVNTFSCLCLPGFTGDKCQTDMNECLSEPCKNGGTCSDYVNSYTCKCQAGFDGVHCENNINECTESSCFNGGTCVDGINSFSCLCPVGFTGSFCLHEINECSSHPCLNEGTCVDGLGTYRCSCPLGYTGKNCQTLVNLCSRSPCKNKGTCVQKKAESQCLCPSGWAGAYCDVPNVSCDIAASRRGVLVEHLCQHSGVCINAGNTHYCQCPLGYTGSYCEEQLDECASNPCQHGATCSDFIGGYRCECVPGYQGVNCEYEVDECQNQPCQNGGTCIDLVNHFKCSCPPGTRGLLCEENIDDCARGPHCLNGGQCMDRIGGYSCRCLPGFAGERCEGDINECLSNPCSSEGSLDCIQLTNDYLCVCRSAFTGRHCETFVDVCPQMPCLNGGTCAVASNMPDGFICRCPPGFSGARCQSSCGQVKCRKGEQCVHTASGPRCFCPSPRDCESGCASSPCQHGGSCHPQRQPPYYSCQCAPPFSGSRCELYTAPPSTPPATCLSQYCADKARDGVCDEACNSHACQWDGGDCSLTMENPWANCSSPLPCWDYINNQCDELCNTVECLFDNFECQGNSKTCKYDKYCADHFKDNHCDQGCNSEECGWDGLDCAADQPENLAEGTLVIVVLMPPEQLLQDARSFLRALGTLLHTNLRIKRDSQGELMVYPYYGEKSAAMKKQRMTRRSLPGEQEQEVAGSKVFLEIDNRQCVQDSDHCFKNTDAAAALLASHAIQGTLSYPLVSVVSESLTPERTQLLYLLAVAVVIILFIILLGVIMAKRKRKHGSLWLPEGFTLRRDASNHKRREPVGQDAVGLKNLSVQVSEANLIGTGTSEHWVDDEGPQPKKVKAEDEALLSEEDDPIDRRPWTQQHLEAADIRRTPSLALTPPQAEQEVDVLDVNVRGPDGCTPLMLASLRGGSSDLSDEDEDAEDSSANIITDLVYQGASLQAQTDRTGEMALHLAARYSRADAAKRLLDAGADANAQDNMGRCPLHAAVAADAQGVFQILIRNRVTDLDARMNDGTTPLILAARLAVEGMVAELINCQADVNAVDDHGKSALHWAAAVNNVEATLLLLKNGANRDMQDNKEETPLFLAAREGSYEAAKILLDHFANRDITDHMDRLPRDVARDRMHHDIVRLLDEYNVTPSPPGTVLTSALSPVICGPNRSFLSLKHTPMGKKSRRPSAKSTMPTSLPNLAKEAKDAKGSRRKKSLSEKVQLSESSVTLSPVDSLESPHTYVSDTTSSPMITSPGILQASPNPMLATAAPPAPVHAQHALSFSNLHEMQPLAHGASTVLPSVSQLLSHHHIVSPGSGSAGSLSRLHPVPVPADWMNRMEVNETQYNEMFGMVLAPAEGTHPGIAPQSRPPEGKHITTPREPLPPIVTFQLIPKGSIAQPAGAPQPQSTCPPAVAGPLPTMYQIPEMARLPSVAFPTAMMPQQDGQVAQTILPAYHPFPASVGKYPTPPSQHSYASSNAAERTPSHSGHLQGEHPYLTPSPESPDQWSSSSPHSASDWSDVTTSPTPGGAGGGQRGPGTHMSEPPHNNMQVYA
Assay [6] has as its target Pro-neuregulin-1, membrane-bound isoform (Homo sapiens) (UniProt Q02297). Briefly: small molecules binding neuregulin-1 protein – biochemical, small-molecule microarray, fluorescence 635/667, psychiatric disease protein project, primary screen (AID 1075).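 Further: score combines 667 nm spot fluorescence with signal to noise.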 To be noted: NRG1 binding, 635 nm fluorescence, higher = more signal.
The subject of assay [7] is Neuregulin-1 EGF-like domain. Briefly: small molecules binding NRG1 EGF domain – biochemical, small-molecule microarray, 635 nm fluorescence, primary screen (AID 1081).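 Further: binding of the protein to compounds printed on small-molecule microarray slides.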 The note with it: higher = more signal.
A short description of assay [8]: FRG1 expression reporter modulators in myotubes – cell-based, C2C12 myotubes, firefly/Renilla luciferase, luminescence, FRG1 inhibition for FSHD, primary screen (AID 1084). To be noted: FRG1 promoter luciferase, higher = more signal, called active from +8 up or from −8 down.
A short description of assay [9]: small molecules captured by biotinylated probe aFST – biochemical, small-molecule microarray, fluorescence 635/667, stem cell growth factor project, primary screen (AID 1086).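 Further: score merges 667 nm fluorescence with signal-to-noise of each printed compound spot.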 To be noted: higher = more signal.
Assay [10] can be described thus: binders of probe aHhip on microarray, primary screen, stem cell growth factor project, biochemical, small-molecule microarray, fluorescence 635/667 (AID 1087).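 Further: score merges spot fluorescence at 667nm with spot signal to noise ratio.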 To be noted: higher = more signal.
The subject of assay [11] is PRMT1 (protein arginine N-methyltransferase 1). Briefly: small molecules binding arginine methyltransferase PRMT1 – biochemical, small-molecule microarray, 635 nm fluorescence, primary screen (AID 1088).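 Further: binding of Prmt1 protein to compounds spotted on small-molecule microarray slides.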 The note with it: higher = more signal.
A short description of assay [12]: growth effects on S. cerevisiae YJM789 – YJM789 clinical isolate, OD600, 24 h, basal, primary screen (AID 1089).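 Further: growth of clinical yeast isolate S. cerevisiae YJM 789 seeded 1000 cells per well; test concentration not given here.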 To be noted: higher = more signal, called active from +8 up or from −8 down.
A short description of assay [13]: S. pombe growth modifiers, basal conditions – strain 972, OD600, 24 h, no modulator, primary screen (AID 1090).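 Further: basal condition with compound alone and no growth modifier present; test concentration not given here.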 To be noted: S. pombe 972 growth, higher = more signal, called active from +8 up or from −8 down.
Assay [14] is described as follows: budding yeast growth modifiers under rapamycin – strain BY4716, OD600, 96 h, primary screen (AID 1091). Further: test concentration not given here. To be noted: S. cerevisiae BY4716 + rapamycin, higher = more signal, called active from +8 up or from −8 down.
Assay [15] has as its target Torsin-1A-interacting protein 2 (Homo sapiens) (UniProt Q8NFQ8). Briefly: small molecules binding lysate-expressed LULL1 – cell lysate, human LULL1 lysate, 635/667 nm fluorescence, primary screen (AID 1092).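 Further: probe is lysate of COS7 cells overexpressing human LULL1; score merges per-feature 667 nm fluorescence with signal-to-noise.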 The note with it: small-molecule microarray, hLULL1 lysate binding, 635 nm fluorescence; higher = more signal.
A short description of assay [16]: optical density change of DRC41 E. coli – strain DRC41, OD650, 24 h, E. coli filamentation project, primary screen (AID 1093).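 Further: MC1000 strain lacking acrAB efflux and sulA so SOS filamentation is blocked; test concentration not given here.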 To be noted: E. coli DRC41 growth, higher = more signal, called active from +8 up or from −8 down.
Assay [17] in a line: probe aLefty2 binding to arrayed compounds – biochemical, biotinylated probe, 635/667 nm fluorescence, primary screen (AID 1094).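 Further: score merges spot fluorescence near 667 nm with spot signal-to-noise ratio.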 The note with it: small-molecule microarray, higher = more signal.
The subject of assay [18] is Noggin (protein binding on small-molecule microarray). Briefly: small molecules binding Noggin protein – biochemical, 635/667 nm fluorescence, primary screen (AID 1095).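 Further: score merges 667 nm feature fluorescence with signal to noise over triplicate slides.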 To be noted: 635 nm fluorescence, higher = more signal.
Assay [19] addresses Neurogenic locus notch homolog protein 3 (Homo sapiens) (UniProt Q9UM47). Briefly: small molecules binding NOTCH3 protein – biochemical, 635/667 nm fluorescence, primary screen (AID 1096). To be noted: small-molecule microarray, 635 nm fluorescence, higher = more signal.
Assay [20] in a line: probe aEGFR binding to arrayed compounds – biochemical, biotinylated probe, 635/667 nm fluorescence, primary screen (AID 1097).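 Further: probe is a biotinylated anti-EGFR antibody binding compounds printed on slides; score combines fluorescence near 667 nm and signal to noise of each spot.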 The note with it: small-molecule microarray, higher = more signal.

Torsin-1A-interacting protein 2 (Homo sapiens), sequence (Q8NFQ8 whole entry, looked up): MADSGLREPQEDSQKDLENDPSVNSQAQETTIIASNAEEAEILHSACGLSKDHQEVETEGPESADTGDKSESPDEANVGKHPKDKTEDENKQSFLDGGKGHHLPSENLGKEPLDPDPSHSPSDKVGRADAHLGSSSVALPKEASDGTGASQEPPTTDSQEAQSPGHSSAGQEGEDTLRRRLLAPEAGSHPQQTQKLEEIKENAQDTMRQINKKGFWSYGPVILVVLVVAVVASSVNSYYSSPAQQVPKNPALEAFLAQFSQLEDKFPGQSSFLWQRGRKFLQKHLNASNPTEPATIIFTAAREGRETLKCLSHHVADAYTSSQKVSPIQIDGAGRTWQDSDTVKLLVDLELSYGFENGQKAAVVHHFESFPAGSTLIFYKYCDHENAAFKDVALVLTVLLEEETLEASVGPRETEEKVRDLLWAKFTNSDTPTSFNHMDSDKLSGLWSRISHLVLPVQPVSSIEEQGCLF
Pro-neuregulin-1, membrane-bound isoform (Homo sapiens), sequence (Q02297 whole entry, looked up, the tested form may be a part, canonical isoform): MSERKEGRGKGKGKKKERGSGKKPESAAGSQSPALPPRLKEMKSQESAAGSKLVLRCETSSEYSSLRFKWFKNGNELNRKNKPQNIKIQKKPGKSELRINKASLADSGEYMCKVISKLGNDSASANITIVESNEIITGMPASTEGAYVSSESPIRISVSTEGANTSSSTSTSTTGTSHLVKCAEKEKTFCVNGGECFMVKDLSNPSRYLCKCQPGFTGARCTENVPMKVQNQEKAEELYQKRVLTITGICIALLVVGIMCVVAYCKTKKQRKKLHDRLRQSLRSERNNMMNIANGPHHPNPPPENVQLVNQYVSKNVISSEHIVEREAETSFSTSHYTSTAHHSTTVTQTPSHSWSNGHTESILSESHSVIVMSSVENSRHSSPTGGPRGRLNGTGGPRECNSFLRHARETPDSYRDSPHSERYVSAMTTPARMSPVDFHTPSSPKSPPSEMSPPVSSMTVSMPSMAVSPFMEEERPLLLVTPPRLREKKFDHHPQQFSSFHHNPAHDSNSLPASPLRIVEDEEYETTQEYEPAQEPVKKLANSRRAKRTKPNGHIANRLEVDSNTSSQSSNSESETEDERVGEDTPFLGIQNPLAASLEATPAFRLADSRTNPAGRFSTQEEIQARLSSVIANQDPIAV

As to `CCCN1C(=O)[C@]2(CCC(=O)OC(C)(C)C)N=C(c3ccc(OCCCO)cc3)O[C@@H]2c2ccccc21`, the composite z-score was 0.678 in assay [1]; 1.24 in assay [2]; -0.0136 in [3]; 0.152 in assay [4]; 0.399 in assay [5]; 0.421 in [6]. The composite z-score in [7] was 1.07; in assay [9], 0.0678; in [10], -0.0645; in assay [11], 1.52; in assay [15] it was 1.62; in [17], 0.151. The figures for the composite z-score in assay [18], in [19] and in assay [20] were 1.37, 0.571 and -0.134, respectively. Besides, the z-score in assay [8] is 0.177 (inactive); in assay [12], -1.93 (inactive); in assay [13] it was -0.474 (inactive); in assay [14], 1.5 (inactive); in assay [16], 0.916 (inactive).
On to `CC(C)N1C(=O)C[C@@](C(=O)NCCN2CCOCC2)(c2ccc([N+](=O)[O-])cc2)[C@H]1c1ccc(CO)cc1`, for which the composite z-score in assay [1] is 0.489; in assay [2], -0.32; in assay [3], -0.21; in assay [4], -0.692; in [5], -0.575; in assay [6], 0.543. The composite z-score was 0.851 in assay [7]; -1.1 in [9]; -0.0708 in assay [10]; 0.266 in assay [11]; 3.61 in assay [15]; -0.001 in [17]. Further, the composite z-score was 0.193 in assay [18], -0.958 in assay [19] and -0.228 in assay [20]. Moreover, the z-score in assay [8] is 1.08 (inactive); in assay [12], -1.77 (inactive); in [13] it was -0.274 (inactive); in [14], -1.76 (inactive); in [16] it was 0.214 (inactive).
For `COc1ccc([Si](C)(C)[C@H]2[C@H](CC(=O)N3CCC[C@H]3CO)O[C@@]3(C(=O)N(Cc4ccc(N5CCCCC5=O)cc4)c4ccccc43)[C@@H]2C)cc1`, the composite z-score was -0.35 in assay [1]; 0.227 in assay [2]; -0.0494 in [3]; 0.671 in assay [4]; 0.565 in [5]; 1.33 in assay [6]. For the same molecule, the composite z-score in [7] is 1.12; in assay [9], 0.536; in assay [10] it was 0.0373; in [11] it was 1.54; in assay [15] it was 2.51; in [17], -0.18. Also, the composite z-score in [18] was 1.41; in assay [19], 1.06; in assay [20], -0.0531. The z-score is -4.24 (inactive) in [8]; -0.398 (inactive) in assay [12]; 0.591 (inactive) in [13]; -0.801 (inactive) in [14]; 2.32 (inactive) in assay [16].
For the molecule `NC(=O)NCC#Cc1ccc2c(c1)[C@]1(C(=O)N2)[C@H](c2ccc(OCCO)cc2)N2[C@H](c3ccccc3)[C@H](c3ccccc3)OC(=O)[C@H]2[C@@H]1C(=O)O`, the composite z-score in [1] was -0.218; in assay [2], 1.36; in assay [3], -0.187; in assay [4] it was 0.23; in assay [5] it was -0.459; in assay [6] it was 1.68. Further, the composite z-score in [7] is -0.269; in assay [9], 0.0897; in [10], -0.374; in assay [11] it was -0.541; in [15], -0.143; in assay [17] it was -0.139. For the same molecule, the composite z-score is -0.292 in assay [18], -0.343 in assay [19] and -0.209 in assay [20]. The z-score was 0.542 (inactive) in assay [8]; 0.467 (inactive) in assay [12]; -0.662 (inactive) in assay [13]; 0.23 (inactive) in [14]; 0.775 (inactive) in assay [16].
For `CCCc1cc2c(n1CCc1ccc(Cl)cc1)C(C)C1CN(C(=O)c3ccccc3)C(C)(C(=O)OC)C21` (stereo not given), the composite z-score worked out at 1.44 in [1]; 0.721 in assay [2]; 0.384 in assay [3]; 0.204 in assay [4]; 1.73 in assay [5]; 1.78 in assay [6]. For the same molecule, the composite z-score in assay [7] is 0.937; in [9], 1.1; in [10] it was 2.27; in assay [11], 0.396; in [15], 3.31; in assay [17], 0.342. The figures for the composite z-score in [18], in [19] and in [20] were -1.01, 1.04 and 0.131, respectively. Further, the z-score was 1.91 (inactive) in assay [8]; 0.318 (inactive) in assay [12]; -0.29 (inactive) in assay [13]; 1.03 (inactive) in assay [14]; -2.17 (inactive) in assay [16].
